Measurements from PubChem BioAssay (NCATS).
“And” between values parts separate entries of the source, which are not always exact repeats. Equal entries are not always repeated. Records with an inconclusive call do not appear. The source made the active and inactive calls. Unless noted, calls come from the whole dose curve; as a rule, active = well fitted inhibition curve with a large enough effect; inconclusive = small, poorly fitted or top-dose-only effect; inactive = no such curve, though single readings can be large or run the other way.

Test system: not listed separately
Experiment: Primary qHTS for inhibitors of nuclear receptor binding SET domain protein 2 (NSD2) in an RCH-ACV wild type WT cells (2C) (AID 1645877); note: nearly all actives have a fitted effect of over 70% in size
Conditions: RCH-ACV (leukaemia line) NSD2 WT (2C) viability, CellTiter-Glo, 72 h; series mostly up to 44.9 µM
Potency is the fitted concentration of half-maximal effect.

Structure (SMILES) | Potency
Cc1cc(=O)oc2cc(O)ccc12 | inactive
O=c1cc(N2CCOCC2)oc2c(-c3ccccc3)cccc12 | 2.63 µM (active)
S=c1nc[nH]c2nc[nH]c12 | 668 nM (active) and 1.66 µM (active)
CN1C(C(=O)Nc2ccccn2)=C(O)c2sccc2S1(=O)=O | inactive
COc1cc(Nc2c(C#N)cnc3cc(OCCCN4CCN(C)CC4)c(OC)cc23)c(Cl)cc1Cl | 531 nM (active) and 1.63 µM (active) and 1.48 µM (active)

Biological target: Catechol O-methyltransferase (Homo sapiens) (UniProt P21964)
Experiment: Confirmatory Screen for Target Class Profiling of Small Molecule Inhibitors of Methyltransferases (AID 1745852; calls by dose curve; for activity change, negative = inhibition: % is set by controls: 0 for no effect and ±100 for the full control effect)
Conditions: MTase-Glo luminescence, SAH detection, recombinant enzyme, stronger effect = lower value; measured here: COMT max response unless noted

Catechol O-methyltransferase (Homo sapiens), sequence (P21964 whole entry, looked up): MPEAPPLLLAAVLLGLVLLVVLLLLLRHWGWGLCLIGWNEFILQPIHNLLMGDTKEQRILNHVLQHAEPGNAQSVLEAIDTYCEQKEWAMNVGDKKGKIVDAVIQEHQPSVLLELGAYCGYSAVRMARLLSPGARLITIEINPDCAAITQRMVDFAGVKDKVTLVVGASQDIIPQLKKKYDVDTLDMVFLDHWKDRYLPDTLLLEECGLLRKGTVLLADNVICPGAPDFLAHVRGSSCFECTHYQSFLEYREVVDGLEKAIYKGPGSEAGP

Structure (SMILES) | activity
C[C@H](Cc1ccc(O)c(O)c1)[C@@H](C)Cc1ccc(O)c(O)c1 | 10.2%
CCN(CC)C(=S)SSC(=S)N(CC)CC | -3.32%
COc1cc(Nc2c(C#N)cnc3cc(OCCCN4CCN(C)CC4)c(OC)cc23)c(Cl)cc1Cl | -94.4%

Biological target: Guanidinoacetate N-methyltransferase (Homo sapiens) (UniProt Q14353)
Experiment: as above
Conditions: MTase-Glo luminescence, SAH detection, recombinant enzyme; activity change, negative = inhibition: at 57.3 µM (top of the series)

Structure (SMILES) | Potency | activity change, negative = inhibition
C[C@H](Cc1ccc(O)c(O)c1)[C@@H](C)Cc1ccc(O)c(O)c1 | 30.6 µM (active) | 
CCN(CC)C(=S)SSC(=S)N(CC)CC |  | 4.64%
COc1cc(Nc2c(C#N)cnc3cc(OCCCN4CCN(C)CC4)c(OC)cc23)c(Cl)cc1Cl | 12.1 µM (active) | 

Biological target: Nicotinamide N-methyltransferase (Homo sapiens) (UniProt P40261)
Experiment: as above
Conditions: MTase-Glo luminescence, SAH detection, recombinant enzyme, stronger effect = lower value; measured here: NNMT max response unless noted

Nicotinamide N-methyltransferase (Homo sapiens), sequence (P40261 whole entry, looked up): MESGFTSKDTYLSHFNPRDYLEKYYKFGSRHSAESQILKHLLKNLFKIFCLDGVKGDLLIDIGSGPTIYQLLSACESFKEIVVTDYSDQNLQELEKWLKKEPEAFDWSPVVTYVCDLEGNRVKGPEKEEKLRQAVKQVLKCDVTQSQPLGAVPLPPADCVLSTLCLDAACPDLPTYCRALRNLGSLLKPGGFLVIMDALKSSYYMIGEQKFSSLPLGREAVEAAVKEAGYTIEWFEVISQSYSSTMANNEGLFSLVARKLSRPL

Structure (SMILES) | activity
C[C@H](Cc1ccc(O)c(O)c1)[C@@H](C)Cc1ccc(O)c(O)c1 | -37.4%
CCN(CC)C(=S)SSC(=S)N(CC)CC | -10.3%
COc1cc(Nc2c(C#N)cnc3cc(OCCCN4CCN(C)CC4)c(OC)cc23)c(Cl)cc1Cl | -86.9%
